# Reference: PubChem BioAssay (NCATS)
# Records with an inconclusive call do not appear. Activity calls are given as the source filed them. Calls come from the whole dose curve; as a rule, active = well fitted inhibition curve with a large enough effect; inconclusive = small, poorly fitted or top-dose-only effect; inactive = flat fitted curve, though single readings scatter.
# Tested on: CP266
# Assay: qHTS profiling for inhibitors of Plasmodium falciparum proliferation (AID 504749); note: nearly all actives have a fitted effect of over 60% in size;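 for activity, negative = inhibition: 0% = DMSO vehicle and full inhibition = artemisinin control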
# Conditions: P. falciparum in erythrocytes, SYBR Green DNA, 72 h; series mostly up to 28.7 µM; activity, negative = inhibition: at the top concentration
# Summary of the method: (§1)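 SYBR Green fluorescence of parasite DNA, read after lysis and overnight dark incubation, measured growth over 72 h in erythrocyte culture at 0.3% parasitemia and 2.5% hematocrit. Data normalised to DMSO and 0.29 uM artemisinin, with plate-drift correction.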
# Potency is the fitted concentration of half-maximal effect.
row,Compound,"activity, negative = inhibition"
1,CCCCc1ccc(C(=O)O)nc1,-0.113% (inactive)
2,COC(=O)c1cncn1C(C)c1ccccc1 (centres undefined),-0.191% (inactive)
3,NC1=NC(=O)N2CC12 (centres undefined),-15.6% (inactive)
4,Cc1ccc(Cl)c(O)c1,2.1% (inactive)
5,CC(C)NC(C)Cc1ccc(I)cc1 (centres undefined),0.306% (inactive)
6,CC(=O)OCC1=C(C(=O)O)N2C(=O)[C@@H](N)[C@@H]2SC1,2.82% [at 12.8 µM] (inactive)
7,CCCN1CCC[C@H](c2cccc(O)c2)C1,-18% (inactive)
8,CN(C)[C@@H]1C(=O)C(C(N)=O)=C(O)[C@@]2(O)C(=O)C3=C(O)c4c(O)cccc4[C@@](C)(O)[C@H]3[C@H](O)[C@@H]12,3.04% (inactive)
9,COC(=O)[C@@H](N)CCCN=C(N)N[N+](=O)[O-],-5.61% (inactive)
10,CC[N+]1(CCOC(=O)C(O)(c2ccccc2)c2ccccc2)CCCCC1,-14.6% (inactive)
11,Cc1cc(O)ccc1Cl,3.64% (inactive)
12,O=C(O)COc1ccccc1,-1.33% (inactive)
13,O=C(O)C(Cl)Cl,2.82% (inactive)
14,C#CC1(O)CCC2C3CCC4=CC(=O)CCC4(C)C3CCC21C (centres undefined),-4.18% (inactive)
15,C[C@]12CCC(=O)C(O)=C1CC[C@@H]1[C@H]3CCC(=O)[C@@]3(C)CC[C@@H]12,-3.99% (inactive)
16,CN1C2CCC1CC(OC(=O)c1cc(Cl)cc(Cl)c1)C2 (centres undefined),-12% (inactive)
17,NC(=O)CN1CC(O)CC1=O (centres undefined),-5.19% (inactive)
18,C=CCN1CC[C@]23CCCCC2[C@H]1Cc1ccc(O)cc13 (some centres undefined),7.52% (inactive)
19,C1CCC(NC2CCCCC2)CC1,6.02% (inactive)

# Tested on: CP268
# Assay: as above
# Conditions: P. falciparum in erythrocytes, SYBR Green DNA, 72 h; series mostly up to 28.7 µM; activity, negative = inhibition: at the top concentration
# Summary of the method: as §1
Compound,"activity, negative = inhibition",Potency
CCCCc1ccc(C(=O)O)nc1,-5.09% (inactive),
COC(=O)c1cncn1C(C)c1ccccc1 (centres undefined),-4.04% (inactive),
O=[N+]([O-])c1ccc([As](=O)(O)O)cc1,,13.5 µM (active)
Cc1ccc(Cl)c(O)c1,-0.232% (inactive),
CC(=O)OCC1=C(C(=O)O)N2C(=O)[C@@H](N)[C@@H]2SC1,-6.66% [at 12.8 µM] (inactive),
CCCCCCCCCCCCCCCC[N+](C)(C)C,,13.5 µM (active)
CCCN1CCC[C@H](c2cccc(O)c2)C1,-4.25% (inactive),
CN(C)[C@@H]1C(=O)C(C(N)=O)=C(O)[C@@]2(O)C(=O)C3=C(O)c4c(O)cccc4[C@@](C)(O)[C@H]3[C@H](O)[C@@H]12,-6.73% (inactive),
COC(=O)[C@@H](N)CCCN=C(N)N[N+](=O)[O-],-1.06% (inactive),
CC[N+]1(CCOC(=O)C(O)(c2ccccc2)c2ccccc2)CCCCC1,-10.4% (inactive),
CC(=O)[O][Hg][c]1ccccc1,,4.78 µM (active)
Cc1cc(O)ccc1Cl,3.03% (inactive),
CCCCCCCCCC(CC)c1ccc(S(=O)(=O)O)cc1 (centres undefined),-2.68% (inactive),
O=C(O)COc1ccccc1,0.176% (inactive),
c1ccc(C2(c3ccccc3)CC2C2=NCCN2)cc1 (centres undefined),-10.9% (inactive),
O=C(O)C(Cl)Cl,-0.491% (inactive),
C#CC1(O)CCC2C3CCC4=CC(=O)CCC4(C)C3CCC21C (centres undefined),-2.17% (inactive),
C[C@]12CCC(=O)C(O)=C1CC[C@@H]1[C@H]3CCC(=O)[C@@]3(C)CC[C@@H]12,-7.73% (inactive),
CN1C2CCC1CC(OC(=O)c1cc(Cl)cc(Cl)c1)C2 (centres undefined),-12% (inactive),
NC(=O)CN1CC(O)CC1=O (centres undefined),3.96% (inactive),
C=CCN1CC[C@]23CCCCC2[C@H]1Cc1ccc(O)cc13 (some centres undefined),5% (inactive),
C1CCC(NC2CCCCC2)CC1,0.215% (inactive),

# Tested on: CP269
# Assay: as above
# Conditions: P. falciparum in erythrocytes, SYBR Green DNA, 72 h; series mostly up to 28.7 µM; activity, negative = inhibition: at the top concentration
# Summary of the method: as §1
Compound,"activity, negative = inhibition",Potency
CCCCc1ccc(C(=O)O)nc1,0.895% (inactive),
COC(=O)c1cncn1C(C)c1ccccc1 (centres undefined),-6.57% (inactive),
O=[N+]([O-])c1ccc([As](=O)(O)O)cc1,,6.01 µM (active)
Cc1ccc(Cl)c(O)c1,-2.31% (inactive),
CC(C)NC(C)Cc1ccc(I)cc1 (centres undefined),-9.17% (inactive),
CC(=O)OCC1=C(C(=O)O)N2C(=O)[C@@H](N)[C@@H]2SC1,-0.576% [at 12.8 µM] (inactive),
CCCN1CCC[C@H](c2cccc(O)c2)C1,-9.76% (inactive),
CN(C)[C@@H]1C(=O)C(C(N)=O)=C(O)[C@@]2(O)C(=O)C3=C(O)c4c(O)cccc4[C@@](C)(O)[C@H]3[C@H](O)[C@@H]12,-11.3% (inactive),
COC(=O)[C@@H](N)CCCN=C(N)N[N+](=O)[O-],-6.88% (inactive),
CC[N+]1(CCOC(=O)C(O)(c2ccccc2)c2ccccc2)CCCCC1,0.131% (inactive),
CC(=O)[O][Hg][c]1ccccc1,,4.78 µM (active)
Cc1cc(O)ccc1Cl,-12.8% (inactive),
CCCCCCCCCC(CC)c1ccc(S(=O)(=O)O)cc1 (centres undefined),-3.23% (inactive),
O=C(O)COc1ccccc1,-7.21% (inactive),
c1ccc(C2(c3ccccc3)CC2C2=NCCN2)cc1 (centres undefined),-7.46% (inactive),
O=C(O)C(Cl)Cl,-2.41% (inactive),
C#CC1(O)CCC2C3CCC4=CC(=O)CCC4(C)C3CCC21C (centres undefined),-0.451% (inactive),
C[C@]12CCC(=O)C(O)=C1CC[C@@H]1[C@H]3CCC(=O)[C@@]3(C)CC[C@@H]12,-3.1% (inactive),
CN1C2CCC1CC(OC(=O)c1cc(Cl)cc(Cl)c1)C2 (centres undefined),-0.531% (inactive),
NC(=O)CN1CC(O)CC1=O (centres undefined),-0.589% (inactive),
C=CCN1CC[C@]23CCCCC2[C@H]1Cc1ccc(O)cc13 (some centres undefined),2.97% (inactive),
C1CCC(NC2CCCCC2)CC1,-2.72% (inactive),

# Tested on: CP286
# Assay: as above
# Conditions: P. falciparum in erythrocytes, SYBR Green DNA, 72 h; series mostly up to 28.7 µM; activity, negative = inhibition: at the top concentration
# Summary of the method: as §1
Compound,"activity, negative = inhibition",Potency
CCCCc1ccc(C(=O)O)nc1,-4.99% (inactive),
O=[N+]([O-])c1ccc([As](=O)(O)O)cc1,,7.94 µM (active)
Cc1ccc(Cl)c(O)c1,-0.327% (inactive),
CC(C)NC(C)Cc1ccc(I)cc1 (centres undefined),-12.2% (inactive),
CC(=O)OCC1=C(C(=O)O)N2C(=O)[C@@H](N)[C@@H]2SC1,-2.21% [at 12.8 µM] (inactive),
CCCCCCCCCCCCCCCC[N+](C)(C)C,,5.01 µM (active)
CCCN1CCC[C@H](c2cccc(O)c2)C1,-12.2% (inactive),
CN[C@@H]1C[C@@H](c2ccc(Cl)c(Cl)c2)c2ccccc21,,12.6 µM (active)
COC(=O)[C@@H](N)CCCN=C(N)N[N+](=O)[O-],-0.514% (inactive),
CC[N+]1(CCOC(=O)C(O)(c2ccccc2)c2ccccc2)CCCCC1,-21.1% (inactive),
CC(=O)[O][Hg][c]1ccccc1,,3.55 µM (active)
Cc1cc(O)ccc1Cl,-0.326% (inactive),
CCCCCCCCCC(CC)c1ccc(S(=O)(=O)O)cc1 (centres undefined),-0.002% (inactive),
O=C(O)COc1ccccc1,-2.31% (inactive),
O=C(O)C(Cl)Cl,0.207% (inactive),
C#CC1(O)CCC2C3CCC4=CC(=O)CCC4(C)C3CCC21C (centres undefined),-0.117% (inactive),
C[C@]12CCC(=O)C(O)=C1CC[C@@H]1[C@H]3CCC(=O)[C@@]3(C)CC[C@@H]12,-0.65% (inactive),
CN1C2CCC1CC(OC(=O)c1cc(Cl)cc(Cl)c1)C2 (centres undefined),-23.2% (inactive),
NC(=O)CN1CC(O)CC1=O (centres undefined),0.475% (inactive),
C=CCN1CC[C@]23CCCCC2[C@H]1Cc1ccc(O)cc13 (some centres undefined),-0.184% (inactive),
C1CCC(NC2CCCCC2)CC1,-0.366% (inactive),
